In PubChem BioAssay AID434970 (Sanford-Burnham Center for Chemical Genomics, 2010):
In all, about 11,000 compounds went through this assay and about 310 (2.8%) were called active. Rule as the data show it: active = activity change below about -85%; inactive = the rest. The sample as a whole holds a higher share of actives than the screen did.

System: intestinal alkaline phosphatase [Mus musculus]
Assay: activators of mouse IAP, confirmation, biochemical, luminescence, single concentration (AID 434970)
Conditions: purified mouse IAP, CDP-Star luminescence, 30 min, at 10 µM; activation factor: measured here: IAP activation factor, stronger effect = higher value; activity change, negative = activation: stronger effect = lower value

SMILES	activation factor	activity change, negative = activation
CCCN1C2CCCC1CC(NC(=O)c1cc(OC)c(OC)c(OC)c1)C2 (centres undefined)	0.893	10.7% (inactive)
O=C(Nc1ccccc1)Nc1nc(-c2ccc(F)c(F)c2)cs1	1.75	-75.4% (inactive)
Cc1ccc(C)c(CN2CCC(CNC(=O)Nc3ccc(Br)cc3F)CC2)c1	1.55	-54.9% (inactive)
Cc1noc(C)c1S(=O)(=O)N(C)C[C@H]1Oc2ccc(NC(=O)NC3CCCCC3)cc2C(=O)N([C@H](C)CO)C[C@@H]1C	1.82	-81.5% (inactive)
COc1ccc(C2CC(c3cccc(Cl)c3)=NN2c2ccc(S(N)(=O)=O)cc2)cc1 (centres undefined)	1.79	-78.7% (inactive)
Cc1cc(C)c2c(-n3cccc3)c(C(=O)NNS(=O)(=O)c3ccc(Br)cc3)sc2n1	0.865	13.5% (inactive)
CC(=O)c1ccc(NC(=O)Nc2ccc3c(c2)N(C)C(=O)CS3)cc1	1.28	-28.4% (inactive)
COc1ccc2[nH]c(=O)c(CN(C(C)=O)c3cccc(C)c3)cc2c1	0.991	0.9% (inactive)
Cc1ccccc1NC(=O)CCN1CCN(Cc2ccccc2)CC1	1.13	-13.2% (inactive)
COc1cccc(C(=O)OCC(=O)Nc2ccccc2N2CCOCC2)c1	0.909	9.1% (inactive)
COc1ccc(CCn2c(C)cc(C(=O)CSc3nnc(N)s3)c2C)cc1	0.959	4.1% (inactive)
COc1ccc(C(=O)Nc2ccc(S(=O)(=O)N3CCCCC3)cc2)cc1	1.11	-11% (inactive)
CCOc1ccc2nc(SCC(=O)N(C)C3CCS(=O)(=O)C3)[nH]c2c1 (centres undefined)	0.928	7.2% (inactive)
CC(C)OC(=O)NCCOC(=O)Nc1cccc(Cl)c1	2.12	-112% (active)
CC(C)(C)OC(=O)CC[C@@H](C(=O)NCCCCCCCCCCC(=O)N1CCN(C(=O)OC(C)(C)C)CC1)n1cc(CCCCCNC(=O)OC(C)(C)C)nn1	1.51	-51% (inactive)
S=C(NCCNCc1ccccc1)NC1CCCCC1	1.18	-18% (inactive)
Cc1ccc(NCc2nnc(SCC(=O)N3CCCc4ccccc43)o2)c(C)c1	1.02	-2.3% (inactive)
C#CCOCCOCCOCCNc1nc(N2CCN(C(=O)CCCCCCCCCCNC(=O)[C@H]([C@@H](C)CC)n3cc(CCCCN=C(N)N)nn3)CC2)nc(N2CCN(C(=O)CCCCCCCCCCNC(=O)[C@H](CO)n3cc(CCCCCN)nn3)CC2)n1	6.62	-562% (active)
CC(C)C(OC(=O)c1ccco1)C(=O)NC1CCCCC1 (centres undefined)	0.964	3.65% (inactive)
CC1=C(C(N)=O)C(c2cccnc2)n2nc(-c3cccc(Cl)c3)nc2N1 (centres undefined)	0.96	4% (inactive)
COc1cc(=O)n(C)c2cc(N(C)C)ccc12	0.917	8.35% (inactive)

SMILES	activation factor	activity change, negative = activation
CCCCNC(=O)Nc1ccc2c(c1)N(C)C(=O)c1ccccc1S2	2.25	-124% (active)
Cc1ccc(NC(=S)NCCSc2ccc(Cl)cc2)cc1	1.45	-45.4% (inactive)
C/C(CC(=O)Nc1cccc(Cl)c1)=N\NC(=O)Cc1ccc(Cl)cc1	1.02	-2.2% (inactive)
Cc1nnc(SCCC(C)C)[nH]c1=O	1.13	-12.6% (inactive)
COc1ccccc1[C@H]1C(c2cccc(Cl)c2)=NN(c2ccccc2)[C@@H]1CO	1.54	-54.1% (inactive)
O=C(Nc1cccc(Cl)c1)Nc1cc(S(=O)(=O)N2CCCCC2)ccc1Cl	2.08	-108% (active)
COc1ccc(S(=O)(=O)N(C)C[C@H]2Oc3ccc(NC(=O)NC4CCCCC4)cc3C(=O)N([C@H](C)CO)C[C@@H]2C)cc1	2.74	-174% (active)
COc1ccc(/C=N/NC(=O)c2cc(-c3ccccc3OC)nc3ccccc23)cc1COC(C)=O	0.929	7.05% (inactive)
COc1cccc(Cn2cnc3c(NS(=O)(=O)c4ccc(Cl)cc4Cl)c(C)c(C)cc32)c1	0.985	1.45% (inactive)
O=C(Nc1cccc(C(F)(F)F)c1)NC1CCCCC1	2.1	-110% (active)
CCS(=O)(=O)n1nc(-c2ccccc2)nc1N	0.926	7.4% (inactive)
Cc1ccc(NC(=O)NC2(C(=O)NCc3ccccc3)CCCCC2)cc1	2.31	-131% (active)
CCN(CC(=O)Nc1ccc2c(c1)OCO2)Cc1nc2ccccc2c(=O)[nH]1	1.23	-23.5% (inactive)
CCN(CC)c1ccc(S(=O)(=O)N2CCOCC2)cc1NC(=O)Nc1ccccc1	2.53	-153% (active)
CC(C)=CCC/C(C)=C/CNC(=O)C[C@H]1C[C@H](C(=O)N(C(C)C)C(C)C)[C@@]2(C)c3[nH]c4ccc(Cl)cc4c3CCN2C1=O	1.25	-25.1% (inactive)
CC(NC(=S)NC1CCC(C(C)(C)C)CC1)c1ccccc1 (centres undefined)	1.7	-69.9% (inactive)
COc1ccc(S(=O)(=O)NCCc2ccc(F)cc2)cc1	0.961	3.9% (inactive)
COc1ccc(N2CCN(c3nc(NCCO)nc(N4CCOCC4)n3)CC2)cc1	0.927	7.25% (inactive)
Cc1ccc(NC(=O)C2CC(=O)n3c(nc4ccccc43)N2)cc1C (centres undefined)	2.2	-120% (active)
CCCCC(=O)Nc1ccc(NC(=O)c2cccnc2)cn1	1.06	-5.55% (inactive)
O=C(NC[C@@H]1CC[C@@H](Cc2ccc(-c3ccccc3)cc2)O1)Nc1ccc(Br)cc1	4.1	-310% (active)

SMILES	activation factor	activity change, negative = activation
Cc1cc(Br)cc2c1NC(=O)C2(c1c(C)n(C)n(-c2ccccc2)c1=O)c1c(C)n(C)n(-c2ccccc2)c1=O	1.02	-2.5% (inactive)
CCCN1CCN(C(=O)c2cn(CC(C)C)c(=O)c3cc(OC)c(OC)cc23)CC1	1.04	-4.4% (inactive)
Cc1ccccc1OCC(=O)OC(C)CN1CCN(C)CC1 (centres undefined)	0.998	0.2% (inactive)
C[C@@H]1CN([C@@H](C)CO)C(=O)Cc2cc(NC(=O)Nc3cccc4ccccc34)ccc2O[C@@H]1CN(C)Cc1ccc(C(F)(F)F)cc1	1.75	-75% (inactive)
Oc1c(C=C2N=c3ccccc3=N2)sc(=S)n1-c1ccc(F)cc1	0.615	38.5% (inactive)
CC[C@]12c3[nH]c4ccc(Cl)cc4c3CCN1C(=O)[C@@H](CC(=O)NC(C)(C)C)C[C@@H]2C(=O)N1CCN(C(=O)c2ccco2)CC1	1.14	-13.7% (inactive)
O=C(Cn1nnc(-c2ccc(Cl)cc2)n1)NC1CC2CCC1C2 (centres undefined)	1.15	-15.3% (inactive)
O=C(Nc1ccc(SC(F)F)cc1)c1cccc2nc3ccccc3nc12	0.946	5.4% (inactive)
O=C(Nc1ccc(F)cc1)Nc1ccccc1N1CCCCC1	1.58	-57.8% (inactive)
O=C(Nc1cnn(Cc2ccc(Cl)c(Cl)c2)c1)C12CC3CC(CC(C3)C1)C2	1.17	-16.9% (inactive)
CC(=O)c1cccc(NC(=O)NC2CC3CCCC(C2)N3CC(C)C)c1 (centres undefined)	1.22	-21.6% (inactive)
O=C(Nc1cccc(-c2cccc(F)c2)c1)C1CCN(Cc2ccc(CO)o2)CC1	1.64	-64.3% (inactive)
O=P(OC1CCS(=O)(=O)C1)(c1ccccc1)c1ccccc1 (centres undefined)	0.921	7.85% (inactive)
COc1ccc(NC(=O)Nc2ccc3c(c2)C(=O)N([C@H](C)CO)C[C@H](C)[C@@H](CN(C)S(=O)(=O)c2ccc(F)cc2)O3)cc1	2.01	-101% (active)
O=C(c1cc(-c2cccs2)on1)N1CCN(C(c2ccccc2)c2ccccc2)CC1	0.971	2.95% (inactive)
Cc1occc1-c1nnc(SCC(=O)Nc2ccc3c(c2)OCO3)n1CC1CCCO1 (centres undefined)	0.919	8.1% (inactive)
CCCCOc1ccc(NC2=NC3(CCCCC3)N=C(N)N2)cc1	5.53	-453% (active)
S=C(Nc1ccc(Oc2ccccc2)cc1)NC1CCCC1	1.5	-49.8% (inactive)
O=C(Nc1cccc(S(=O)(=O)N2CCCCC2)c1)Nc1ccc(Cl)cc1Cl	4.41	-341% (active)
COc1ccc(S(=O)(=O)N(C)C[C@H]2Oc3ccc(NC(=O)Nc4ccccc4)cc3C(=O)N([C@H](C)CO)C[C@@H]2C)cc1	2.15	-115% (active)
